TTR transcr act = TTR transcription activators in neuroblastoma reporter cells, primary screen, cell-based, luminescence, SH-SY5Y, TTR promoter Gaussia luciferase; 100% = recombinant luciferase protein wells; activation, % at 16.7 µM; hit rate 1.3% among 92,000; AID 1117267, 2014;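 active = activation above the mean of all tested compounds plus 3 SD, cut at about 9.5% in these data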;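 note: cells exposed to compounds for one day before reading; 0% = median of all test compound wells on the plate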
HuH7 TTR inh = TTR promoter reporter inhibitors in hepatoma cells, counter-screen for TTR transcription activator project, cell-based, luminescence, HuH7 hepatoma; shares compounds with TTR transcr act; HuH7 TTR promoter-Gaussia luciferase reporter; inhibition, % at 16.7 µM; hit rate 4% among 1,100; AID 1117279, 2014;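 active = average inhibition above the solvent-only control wells' mean plus 3 SD, cut at about 15% in these data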;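 note: 0% = cells with DMSO only and 100% = cells with inhibitor control FD; inhibitors lower well luminescence so higher value means more inhibition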
TTR up confirm = TTR transcription activators, retest, confirmation, cell-based, luminescence, SH-SY5Y, triplicate | shares compounds with TTR transcr act | SHSY5Y TTR promoter Gaussia luciferase; 100% = purified Lucia enzyme wells, no cells | activation, % at 16.7 µM | 1,100 tested, under 10 active;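 active = mean activation above a set limit taken from the earlier primary screen, cut at about 11% in these data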;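 note: 0% = DMSO-treated cells and 100% = recombinant Lucia luciferase without cells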
Active calls of the source: *. The entries come from a sample that favours hits as a whole.

SMILES | TTR transcr act | others
COC(=O)Cn1c(=NC(=O)c2ccc(OC)c(OC)c2)sc2cc(OC)ccc21 | 12* | HuH7 TTR inh=-2;TTR up confirm=0
CCN(C(=O)Cn1c(=O)n(Cc2ccccc2)c(=O)c2ccccc21)c1cccc(C)c1 | -3
COc1ccccc1NC(=O)Cc1csc(NC(=O)c2ccccc2)n1 | -1
COc1cc(/C=C2/C(=N)N3OC(C)=CC3=NC2=O)ccc1OCCOc1ccc(C)cc1 | 2
COc1ccccc1NC(=S)N1CCC(c2nc3cc(C)c(C)cc3[nH]2)CC1 | 0
COc1ccc(-c2c(C(F)(F)F)[nH]n3c(=O)cc(-c4ccccc4)nc23)cc1 | 8
C=CCN1C(=O)C2(OCCCO2)c2cc(CCCC)ccc21 | 3
Cc1cc(C)n(CC2CC(=O)N(c3ccc(Cl)cc3)C2=O)n1 (configuration not stated) | 4
CCc1nc2c(OCc3ccc(C(F)(F)F)cc3)cccn2c1N(C)C(=O)C(C)C | 1
COc1cccc(C2=NOC(C(=O)NCCCn3ccnc3)C2)c1 (configuration not stated) | 0
CCc1nnc(NS(=O)(=O)c2ccc(NC(=O)/C=C/c3ccc(F)cc3)cc2)s1 | 0
Cc1nc(SCC(=O)NCCc2ccc(Cl)cc2)nc(C)c1C | 3
COc1ccc([N+](=O)[O-])cc1Nc1ncnc2ccccc12 | 0
C[C@H]1CN=C(N(C)C)N1CCc1ccccc1 | 10* | HuH7 TTR inh=1;TTR up confirm=2
COCCCNC(=O)c1cccs1 | 16* | HuH7 TTR inh=-9;TTR up confirm=1
CC(C)(C)OC(=O)N1C(=O)[C@](OC(=O)c2ccccc2)(c2ccc(F)cc2)c2ccccc21 | 21* | HuH7 TTR inh=4;TTR up confirm=-1
c1ccc(SC23CC4CC(CC(C4)C2)C3)nc1 | -1
CN(C(=O)c1cccc(NC(=O)Cc2ccc(NC(=O)C3CCCN(C(=O)CCc4ccccc4)C3)cc2)c1)C1CC1 (configuration not stated) | -3
CCOc1ccccc1CNCCNCC(C)O (configuration not stated) | 2
CN1CCN(C2CN(Cc3ccccc3)S(=O)(=O)C2)CC1 (configuration not stated) | 8
CCN(CC)S(=O)(=O)c1ccc2c(c1)oc(=O)n2CC(=O)N(C)C1CCCCC1 | -1
CC[n+]1c(C)cc(C)n1-c1ccccc1 | 0
O=C(Cc1ccccc1)NN1C(=O)C2C(C1=O)C1C=CC2C12CC2 (configuration not stated) | -1
O=C(NCc1ccc(F)cc1)c1cc(S(=O)(=O)N2CCCCC2)c[nH]1 | -2
COc1ccc(Cl)cc1C(=O)O/N=C(\N)c1ccncc1 | 1
SMILES | TTR transcr act | others
OCCNCc1ccc(OC2CCCC2)cc1 | 6
Cc1ccc(C(=O)NC(=S)Nc2ccc3[nH]c(=O)[nH]c3c2)cc1 | -1
CCOC(=O)C(NC(=O)NCc1cccc(C(F)(F)F)c1)(OCC)C(F)(F)F (configuration not stated) | 0
O=c1c2ccccc2n2c(-c3ccc(C(F)(F)F)cc3)nnc2n1Cc1ccccc1 | 0
CC(C)(C)c1cc(NC(=O)Nc2ccc(Cl)cc2Cl)no1 | 0
COc1ccc(/C=C2\SC(=NCc3ccccc3)NC2=O)cc1 | 0
Cc1cc(N2CCCC2)nc2c(C)cccc12 | -2
CCOC(=O)Cc1csc(SCC(=O)Nc2cc(Cl)ccc2Oc2ccccc2)n1 | 9.7* | HuH7 TTR inh=1;TTR up confirm=-1
CCN(CC)S(=O)(=O)c1ccc(OC)c(NC(=O)c2ccc(=O)[nH]c2)c1 | 9
Clc1ccc(-c2nc(-c3ccncc3)no2)c(Cl)c1 | 3
Cc1cccc(C)c1NC(=O)CSc1nnc(C)n1-c1ccccc1 | -2
COC(=O)C1=C(C)OC(N)=C(C#N)C1c1ccccc1F (configuration not stated) | 2
CC(=O)c1ccc(NC(=O)Nc2sc(NS(=O)(=O)c3ccccc3)nc2C)cc1 | 30* | HuH7 TTR inh=-6;TTR up confirm=2
O=C(CSc1nnc(-c2ccncc2)n1Cc1ccco1)Nc1ccccc1F | -1
CN(C(=O)CSc1nnc(-c2ccco2)o1)C1CCCCC1 | -1
CC(C)(C)NC(=O)/C(=C\c1ccccc1F)NC(=O)c1ccc([N+](=O)[O-])cc1 | 5
COc1ccc(-c2cc(C)no2)cc1S(=O)(=O)NCc1cccc(C)c1 | 9.8* | HuH7 TTR inh=28*;TTR up confirm=-1
COC(=O)c1ccc(-c2nc(-c3ccc(Br)o3)no2)cc1 | -2
O=C(NCCc1csc(-c2cccnc2)n1)c1ccccc1Br | 18* | HuH7 TTR inh=-17;TTR up confirm=1
CCN(CC)S(=O)(=O)c1ccc(C(=O)NCC(=O)NCc2ccc3c(c2)OCO3)cc1 | -1
CCN1C(=O)[C@H]2[C@H]3CN=C(SCC(=O)c4ccccc4)N3[C@@](C)(C(=O)OC)[C@H]2C1=O | 13* | HuH7 TTR inh=-3;TTR up confirm=0
CC(C)(C)NC(=O)C[C@H]1C[C@H](C(=O)N2CCCCC2)[C@@]2(CCc3ccccc3)c3[nH]c4cc(-c5ccco5)ccc4c3CCN2C1=O | -2
O=C1CN(C(=O)NCC(=O)N[C@H](C(=O)O)c2ccccc2)c2ccccc2N1 | 1
O=C(Nc1ccc2c(c1)OCCO2)c1ccc(NC(=O)C2CCCO2)cc1 (configuration not stated) | 0
CCNC(=O)Cc1ccc(Br)cc1 | 3
SMILES | TTR transcr act | others
O=C(NCc1ccccc1Cl)NC(=O)c1ccccc1 | 0
CN1CCN(C(=O)c2cc3c(c(-c4cccc(Br)c4)n2)[C@H](CCO)N(S(=O)C(C)(C)C)C3)CC1 (some centres not stated) | 0
CC(=O)Nc1ccc(S(=O)(=O)N2CCN=C2SCc2cccnc2)cc1 | -1
CCOC(=O)c1ccccc1NC(=O)C=C(C)C | 0
CCc1c(C)n([O-])c2c([n+]1=O)CCC2 | 12* | HuH7 TTR inh=-17;TTR up confirm=0
CC(/C=C/c1ccccc1)=N/NC(=O)C(O)c1ccccc1 (configuration not stated) | 3
Cc1cc(C(=O)OCC(=O)Nc2cccc(S(=O)(=O)N(C)C)c2)c2ccccc2n1 | -1
O=C(CSc1nnc(-c2cccs2)o1)NCc1ccco1 | 13* | HuH7 TTR inh=-11;TTR up confirm=1
CSc1nc(NCC(C)C)nc(N2CCOCC2)n1 | 15* | HuH7 TTR inh=-3;TTR up confirm=0
CC1CCc2nc3ccccc3c(C(=O)OCC(=O)N(C)C3CCS(=O)(=O)C3)c2C1 (configuration not stated) | 0
Clc1ccccc1-c1nc(-c2ccncc2)no1 | -1
Cc1cccc(C)c1NC(=O)CCCSc1nnc(-c2ccco2)o1 | 1
COc1ccc(OC)c(N(CC(=O)Nc2ccccc2F)S(=O)(=O)c2ccccc2)c1 | -2
NCCS(=O)(=O)NC1CCCCC1 | 0
Cc1nn(-c2ccccc2)c2c1C1(C(=O)N(C)c3ccccc31)C(C#N)=C(N)O2 (configuration not stated) | -1
CNC(=O)c1sc(=S)n(-c2ccc(OC)cc2)c1N | 0
Cc1ccc(C)c(S(=O)(=O)Nc2nc(C)c(C(=O)Nc3ccccc3)s2)c1 | 1
CC(=O)Nc1cccc(-c2ccnc3c2CC(C(=O)Nc2cccc(NS(C)(=O)=O)c2)O3)c1 (configuration not stated) | 17* | HuH7 TTR inh=-22;TTR up confirm=1
